Screening results deposited in PubChem by Broad Institute.
Casp6 inh: blocks human caspase-6 cleavage activity; P55212; purified caspase-6, Z-VEID-R110 cleavage fluorescence; inhibition, % at 12.5 µM; 350,000 tested, 0.53% active; AID 686996;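 active = mean inhibition across replicates at least about 35%, with every replicate also reaching that limit, limit read from the data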
SUMO Mot1 rescue: SUMOylation pathway inhibition by Mot1-301 growth rescue. S. cerevisiae Mot1-301 growth rescue, ATP luminescence, 38.5C; percent above DMSO median, 100 means doubled. growth rescue, % at 18.8 µM. 320,000 tested, 1% active;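 active = every valid replicate shows activation above 250% relative to neutral control wells; inactive = the rest, any valid replicate at or below 250%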
CDK5 p35 inh: CDK5/p35 (human) kinase inhibition. Recombinant CDK5/p35, ADP-Glo luminescence, 60 min. AID 488839. Q00535+Q15078. inhibition, % at 10 µM. 330,000 tested, 0.01% active;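 active = highest replicate inhibition of at least 50% and at least 75% of replicates reaching 50%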
Target sequence (Q00535 whole entry, looked up): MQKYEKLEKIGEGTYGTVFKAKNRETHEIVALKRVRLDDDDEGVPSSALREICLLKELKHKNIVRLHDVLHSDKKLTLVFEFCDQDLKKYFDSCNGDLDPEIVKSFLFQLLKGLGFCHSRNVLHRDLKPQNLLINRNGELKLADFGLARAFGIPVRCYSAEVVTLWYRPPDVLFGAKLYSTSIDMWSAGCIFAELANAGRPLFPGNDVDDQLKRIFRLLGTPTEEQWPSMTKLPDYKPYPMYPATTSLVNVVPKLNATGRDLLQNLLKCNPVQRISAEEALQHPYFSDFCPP
Target sequence (Q15078 whole entry, looked up): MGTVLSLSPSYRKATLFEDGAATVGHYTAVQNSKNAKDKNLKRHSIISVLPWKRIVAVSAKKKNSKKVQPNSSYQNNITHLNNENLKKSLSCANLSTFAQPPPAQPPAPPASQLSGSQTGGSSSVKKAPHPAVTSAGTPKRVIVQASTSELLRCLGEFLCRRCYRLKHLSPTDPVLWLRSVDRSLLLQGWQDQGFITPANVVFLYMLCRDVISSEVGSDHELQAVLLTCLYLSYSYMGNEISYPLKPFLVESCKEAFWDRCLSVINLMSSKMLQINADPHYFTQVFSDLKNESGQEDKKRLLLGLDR
NSD2 HMT inh: blocks human histone methyltransferase NSD2; inhibition, % at 12.5 µM; O96028; 310,000 tested, 0.54% active; NSD2 peptide methylation, AlphaScreen, 120 min; AID 743445; in the data active = inhibition above about 50%
N-glyco inh: N-linked glycosylation inhibition | D54 ERlucT glycosylation luciferase reporter, 24 h; percent of 100 nM tunicamycin response | reporter increase, % at 12.5 µM | 360,000 tested, 0.23% active;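 active = mean luciferase reporter signal, scaled so untreated is 0 and the glycosylation-blocking control 100, at or above a set limit in every replicate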;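 also: luciferase carries N-glycosylation sites so blocking glycosylation raises the light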
ALR H2O2 inh: blocks human ALR sulfhydryl oxidase activity; 290,000 tested, 3.8% active; purified ALR, DTT oxidation, H2O2 HRP-luminol luminescence; inhibition, % (test concentration not listed); P55789; AID 485317;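 active = mean replicate inhibition above about 79%, with every replicate also reaching it, limit read from the data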
Large screens that a line does not name were inactive; ! = not confirmed by another sample. An excerpt weighted towards active compounds, which were near 3.9% of everything screened.

Cc1sc2nc(CSc3nc4ccccc4s3)[nH]c(=O)c2c1C	ALR H2O2 inh 98.8 (no result: CDK5 p35 inh, N-glyco inh)
COc1ccc(CN(C)C[C@H]2Oc3ccc(N(C)C)cc3CC(=O)N([C@@H](C)CO)C[C@H]2C)cc1	none (no result: SUMO Mot1 rescue, CDK5 p35 inh, NSD2 HMT inh, N-glyco inh, ALR H2O2 inh)
CCOC(=O)/C=C/c1c(OC)cccc1OC	none (no result: SUMO Mot1 rescue, CDK5 p35 inh, NSD2 HMT inh, N-glyco inh, ALR H2O2 inh)
CC(C)(C)OC(=O)NCC1CCC(C(=O)NC[C@H](CC(=O)O)c2ccc(Cl)cc2)CC1 (some centres not stated)	SUMO Mot1 rescue 336 (no result: ALR H2O2 inh)
Cc1ccc(S(=O)(=O)N[C@@H]2CC[C@@H](CCNC(=O)Cc3ccccn3)O[C@H]2CO)cc1	none (no result: SUMO Mot1 rescue, CDK5 p35 inh, NSD2 HMT inh, N-glyco inh, ALR H2O2 inh)
Cn1c(=O)n(C)c2cc(S(=O)(=O)Nc3ccccc3O)ccc21	none (no result: NSD2 HMT inh)
CCOC(=O)c1ccc(CSC(=N)N)o1	ALR H2O2 inh 99
CCCc1nn2c(N)c(/C=C3\C=Nc4ccccc43)c(=O)nc2s1	ALR H2O2 inh 92.0!
CC(OC(=O)c1ccc(NC(=O)CC#N)cc1)C(=O)NCCC1=CCCCC1 (configuration not stated)	ALR H2O2 inh 98
CC1N(C)c2cccc3cccc(c23)N1C	none (no result: Casp6 inh, ALR H2O2 inh)
O=C(C[C@H]1CC[C@@H]2[C@H](COC[C@H](O)CN2C(=O)c2ccc(F)cc2)O1)NCCCN1CCOCC1	none (no result: SUMO Mot1 rescue, CDK5 p35 inh, NSD2 HMT inh, N-glyco inh, ALR H2O2 inh)
COc1ccccc1N1C(=O)CC(N2CCc3ccccc32)C1=O (configuration not stated)	none (no result: Casp6 inh, NSD2 HMT inh)
O=C(NNC(=S)Nc1ccccc1)c1cccc(Br)c1	none (no result: Casp6 inh)
Nc1ccc2cn[nH]c2c1	Casp6 inh 44 (no result: NSD2 HMT inh)
O=C(C1CC(c2ccc(F)cc2)=NO1)N1CCN(Cc2ccccc2)CC1 (configuration not stated)	SUMO Mot1 rescue 318 (no result: NSD2 HMT inh)
CCOC(=O)c1ccoc1CSCc1ccc(C(=O)OC)o1	ALR H2O2 inh 99 (no result: Casp6 inh)
COc1cc(/C=N/N2CCCCC2)cc([N+](=O)[O-])c1O	ALR H2O2 inh 98 (no result: Casp6 inh)
COc1ccc(/C=C(\C#N)C(=O)NC(C)c2ccccc2)cc1O (configuration not stated)	ALR H2O2 inh 87
NC(=O)c1ccsc1NC(=O)COC(=O)Cc1cccc2ccccc12	ALR H2O2 inh 96.8 (no result: Casp6 inh)
C[C@@H]1CN([C@H](C)CO)C(=O)c2cccc(NC(=O)CCCCCC(=O)Nc3ccccc3N)c2O[C@H]1CN(C)C(=O)Nc1ccc(C(F)(F)F)cc1	none (no result: SUMO Mot1 rescue, CDK5 p35 inh, NSD2 HMT inh, N-glyco inh, ALR H2O2 inh)
O=C(N/N=C/c1ccnc2ccccc12)c1ccccc1O	none
O=C(CCCN1CCC(O)(c2ccc(Cl)cc2)CC1)c1ccc(F)cc1	SUMO Mot1 rescue 588! (no result: NSD2 HMT inh)
COc1cc(/C=N/NC(=O)c2nc(-c3ccccc3)n(-c3ccccc3)n2)ccc1O	ALR H2O2 inh 85.4 (no result: Casp6 inh)
O=C1C(Cl)=C(NCC2CCCO2)C(=O)N1c1ccccc1 (configuration not stated)	none (no result: Casp6 inh)
Cc1cc(C(C#N)c2ccccc2F)n2ncnc2n1 (configuration not stated)	ALR H2O2 inh 92
C[C@@H]1CCCCO[C@H](CN(C)Cc2ccc(C(F)(F)F)cc2)[C@H](C)CN([C@@H](C)CO)C(=O)c2cc(NS(=O)(=O)c3cn(C)cn3)ccc2O1	none (no result: SUMO Mot1 rescue, CDK5 p35 inh, NSD2 HMT inh, N-glyco inh, ALR H2O2 inh)
CCOC(=O)CCCCC(=O)c1[nH]c(=O)[nH]c1CSc1nc(C)cc(C)n1	none (no result: Casp6 inh, NSD2 HMT inh, ALR H2O2 inh)
COc1ccc(C(=O)N2C[C@@H]3[C@H](c4ccccc42)[C@@H](CO)N3C(=O)c2ccc(F)cc2)cc1	none (no result: SUMO Mot1 rescue, CDK5 p35 inh, NSD2 HMT inh, N-glyco inh, ALR H2O2 inh)
CN1C2CCC1CC(NC(=O)CSCc1ccc(Cl)cc1Cl)C2 (configuration not stated)	ALR H2O2 inh 98
CCCc1cc(-c2[nH]ncc2-c2ccc3c(c2)OCCCO3)c(O)cc1OC	none (no result: Casp6 inh, SUMO Mot1 rescue, CDK5 p35 inh, N-glyco inh, ALR H2O2 inh)
O=C(CSc1nc(=O)n(CCCN2CCOCC2)c2c1CCC2)Nc1cccc(F)c1	ALR H2O2 inh 97.2
O=c1c(OC2OC(CO)C(O)C(O)C2O)c(-c2ccc(O)c(O)c2)oc2cc(O)cc(O)c12 (configuration not stated)	ALR H2O2 inh 99 (no result: NSD2 HMT inh)
Cc1cc2c(NC(=O)Nc3ccc(C(F)(F)F)cc3)cccc2nn1	Casp6 inh 54
Cc1cccc(NC2=C/C(=N/S(=O)(=O)c3cccs3)c3ccccc3C2=O)c1	none (no result: Casp6 inh, ALR H2O2 inh)
COc1cccc(/C=N/N2C(=O)NC3(CCCCC3)C2=O)c1O	ALR H2O2 inh 84 (no result: Casp6 inh)
CC(=O)Nc1ccc(-n2nnnc2SCC(=O)NC2CCCC2)cc1	none (no result: Casp6 inh)
COc1cc(/C=N/NC(=O)c2cc(C3CC3)[nH]n2)ccc1O	ALR H2O2 inh 99.0
COCCn1c(SCC(=O)c2ccc3c(c2)OCCO3)nnc1C(C)C	none (no result: Casp6 inh)
